Compound activity: PubChem BioAssay, National Center for Advancing Translational Sciences (NCATS)
The list is not random: actives were taken first. Their share in the collection is about 10%.
NIH3T3 tox = Cytotoxic Profiling in NIH 3T3 Cell Line of Diverse Libraries Using Quantitative High-Throughput Screening; NIH 3T3 viability, CellTiter-Glo ATP luminescence, 48-72 h; Potency, µM (titrated, usually from 96.7 µM), for inactives: top-dose activity change, negative = cytotoxicity, actives largely listed as inhibitors; AID 1345082, 2018; 94,000 tested, 4.3% active; further: on the % scale 0 is the no-effect control and ±100 the full control effect; nearly all actives have a fitted effect of over 55% in size
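Cytotoxicity is measured as loss of cellular ATP: NIH 3T3 cells (400/well) are exposed to compound for 48 or 72 hr at 37 °C, then CellTiter-Glo luminescence is imaged after 10 min at room temperature.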
FLuc inh = Firefly luciferase inhibition profiling of diverse chemical library using quantitative high-throughput screening | Luciferin 4-monooxygenase (Photinus pyralis), P08659 | purified P. pyralis luciferase, luminescence, biochemical | Potency, µM (doses to about 115 µM), actives largely listed as inhibitors | 76,000 tested, 2.5% active; further: on the % scale 0 is the no-effect control and ±100 the full control effect; nearly all actives have a fitted effect of over 65% in size
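Biochemical qHTS: compound (6-point titration) added to 10uM D-luciferin plus 10uM ATP in Tris acetate pH 7.5 buffer with Mg, Tween-20 and BSA, then purified enzyme at 10nM; light output imaged.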
GPT2 inhibitor = Primary qHTS assay for inhibitors of Glutamate pyruvate transaminase 2 (GPT2) | 100,000 tested, 0.25% active | Recombinant GPT2, coupled pyruvate oxidase/HRP Amplex Red fluorescence | Alanine aminotransferase 2 (Homo sapiens), Q8TD30 | Potency, µM (doses to about 57.7 µM), without a hit: at the top dose activity change, negative = inhibition, most hits filed as inhibitors | AID 1671188, 2021; further: on the % scale 0 is the no-effect control and ±100 the full control effect; nearly all actives have a fitted effect of over 60% in size
Target sequence (Q8TD30 whole entry, looked up): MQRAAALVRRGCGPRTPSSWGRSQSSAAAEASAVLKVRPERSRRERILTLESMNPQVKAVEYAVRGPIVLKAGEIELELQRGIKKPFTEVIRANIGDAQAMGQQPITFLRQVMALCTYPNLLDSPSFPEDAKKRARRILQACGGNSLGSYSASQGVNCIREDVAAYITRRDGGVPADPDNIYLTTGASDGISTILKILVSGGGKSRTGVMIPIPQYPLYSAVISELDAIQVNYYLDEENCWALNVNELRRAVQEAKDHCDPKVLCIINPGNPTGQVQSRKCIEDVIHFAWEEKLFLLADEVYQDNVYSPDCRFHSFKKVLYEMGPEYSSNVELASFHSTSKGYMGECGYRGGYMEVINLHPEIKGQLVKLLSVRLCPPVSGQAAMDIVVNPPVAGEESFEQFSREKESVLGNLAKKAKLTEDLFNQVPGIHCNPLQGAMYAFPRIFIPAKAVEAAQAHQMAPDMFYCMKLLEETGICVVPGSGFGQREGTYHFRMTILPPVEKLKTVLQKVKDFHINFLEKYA
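Fluorescence of coupled pyruvate oxidase/HRP/Amplex Red system (50uM Amplex, 30 min, dark) reports pyruvate formed by GPT2. Enzyme reaction: 10ng/uL GPT2, 2mM L-alanine, 250uM a-KG, 30 min room temperature, pH 7.5; 50uM AOA control.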
HEK293 tox = Cytotoxic Profiling in HEK 293 Cell Line of Diverse Libraries Using Quantitative High-Throughput Screening. HEK 293 viability, ATP luminescence (CellTiter-Glo), 48-72 h. 94,000 tested, 6.6% active. Potency, µM (series often up to 115 µM), for the others: at the highest dose activity change, negative = cytotoxicity, usual class: inhibitors; further: on the % scale 0 is the no-effect control and ±100 the full control effect; nearly all actives have a fitted effect of over 60% in size
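Read-out: CellTiter-Glo ATP luminescence. Cells: HEK 293, 250 cells/well. Exposure: 48 or 72 hr, 37 degree Celsius.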
hNpr1 antagonist = Natriuretic polypeptide receptor (hNpr1) antagonism - Primary qHTS; Atrial natriuretic peptide receptor 1 (Homo sapiens), P16066; HEK293 hNpr1 GloSensor cGMP, ANP-stimulated luminescence; Potency, µM (highest dose often 46.3 µM), for the others: at the highest dose activity change, negative = inhibition, most hits filed as inhibitors; 76,000 tested, 1.6% active; AID 1347048, 2019; calls by dose curve; further: on the % scale 0 is the no-effect control and ±100 the full control effect; nearly all actives have a fitted effect of over 60% in size
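HEK293 cells stably expressing human Npr1 and cGMP GloSensor pGS-40F, loaded 2 h with 2% GloSensor reagent, given compound 30 min at room temperature. Luminescence read before and 20 min after 0.1 nM hNppA.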
Npr1 antag conf = Natriuretic polypeptide receptor (hNpr1) antagonism - Confirmation | shares compounds with hNpr1 antagonist | Potency, µM (titrated, usually from 57.6 µM), without a hit: top-dose activity change, negative = inhibition, usual class: inhibitors | 1,400 tested, 76% active | HEK293 hNpr1 cGMP GloSensor luminescence, ANP-stimulated | AID 1347044, 2019; calls by dose curve; further: nearly all actives have a fitted effect of over 70% in size
NPR2 antag = Natriuretic polypeptide receptor (hNpr2) antagonism - Subtype selectivity assay; shares compounds with hNpr1 antagonist; HEK293 hNpr2 GloSensor cGMP luminescence, CNP-stimulated; Potency, µM (top dose mostly 57.6 µM), inactives show top-dose activity change, negative = inhibition, most hits filed as inhibitors; 1,400 tested, 67% active; calls by dose curve; further: nearly all actives have a fitted effect of over 70% in size
FLuc inh counter = Natriuretic polypeptide receptor (hNpr1) antagonism - Confirmation firefly luciferase (FLuc) inhibition counterscreen; purified FLuc enzyme, luminescence, Km substrate; shares compounds with hNpr1 antagonist; 1,400 tested, 0.7% active; Potency, µM (top dose mostly 57.6 µM), inactives show at the highest dose activity change, negative = inhibition, actives largely listed as inhibitors; further: 0% is about no effect
GloSensor ctrl = Natriuretic polypeptide receptor (hNpr1) antagonism - Counterscreen GloSensor control cell line; shares compounds with hNpr1 antagonist; HEK293 GloSensor cGMP, SNP-stimulated, luminescence; Potency, µM (highest dose often 57.6 µM), inactives show at the top dose activity change, negative = inhibition, usual class: inhibitors; 1,400 tested, 69% active; AID 1347051, 2019; calls by dose curve; further: on the % scale 0 is the no-effect control and ±100 the full control effect; nearly all actives have a fitted effect of over 70% in size
Numbers without * were called inactive; i = inactive; ? = inconclusive; · = no result given; [ ] = another dose, or the depositor's remark. Unless noted, the call rests on the fitted dose curve; in most records, active means well fitted curve in the direction sought with a large enough effect; inconclusive means small, poorly fitted or top-dose-only effect, or another doubt; inactive means no such curve, though single readings can be large; an effect the other way counts as inactive or inconclusive. Potency means the concentration at half of the fitted maximal effect.

SMILES | NIH3T3 tox | FLuc inh | GPT2 inhibitor | HEK293 tox | hNpr1 antagonist | Npr1 antag conf | NPR2 antag | FLuc inh counter | GloSensor ctrl
CC1=C[C@@H](CN2CCN(c3ccccn3)CC2)[C@H](C(C)C)C[C@H]1Cc1nnc(C)o1 | ? | i | -6.3%[88.5 µM] | ? | 7.4%[70.6 µM] | · | · | · | ·
O=C1N(CC2CC2)CCOC12CCN([S+](=O)([O-])c1ccc(C(F)(F)F)cc1)CC2 | ? | i | -14.0%[88.5 µM] | ? | 11.2µM* | 17.7µM* | 19.8µM* | -0.6%[86.2 µM] | 11.1µM*
Cc1ccccc1NCc1nc2c(n1Cc1ccccc1)C(=O)N(C)CCN2 | -13.0%[138 µM] | i | -11.4%[88.5 µM] | ? | -22.3%[70.6 µM] | · | · | · | ·
Cc1nn(C)c2nc(N3CCC(C#N)(c4ccccc4)CC3)sc12 | ? | i | 1.1%[11.5 µM] | 28.2µM* | 15.8µM* | 21.7µM* | 24.3µM* | -0.2% | 21.7µM*
CC1=C[C@@H](CNS(C)(=O)=O)[C@H](C(C)C)C[C@H]1Cc1nc2ccccc2n1C | ? | i | ? | ? | 28.2µM* | 35.3µM* | 28µM* | 0.4%[86.2 µM] | 31.4µM*
COc1ccc(CN2CCc3nc(C(=O)Nc4ccc(Cl)cc4)oc3CC2)cc1OC | ? | i | -10.1% | ? | 6.31µM* | 9.68µM* | 10.9µM* | -0.4% | 7.69µM*
O=C(Nc1ccc(Cl)cc1)c1nc2c(o1)CCN(Cc1ccc(F)cc1F)CC2 | ? | i | ? | ? | 3.16µM* | 7.03µM* | 8.86µM* | 1.8%[86.2 µM] | 7.89µM*
COc1cccc(CCC(=O)N2CCC(n3cc(-c4nc(-c5ccccc5)no4)nn3)C2)c1 (stereo unspecified) | ? | ? | -8.3% | ? | 14.1µM* | 21.7µM* | 24.3µM* | -28.6% | 21.7µM*
CN(C)C(=O)c1cc2c(s1)CCC(C(=O)Nc1ccc(F)c(Cl)c1)C2 (stereo unspecified) | ? | i | i | ? | -21.1% | · | · | · | ·
O=[S+]([O-])(c1cccs1)N1CCc2nc(-c3ccccc3)nc(-c3ccc(Cl)cc3)c2C1 | -8.4% | · | i | -0.5% | · | · | · | · | ·
O=C(Cc1cccc(F)c1)N1CCC2(CC1)NC(=O)N(Cc1ccccc1Cl)C2=O | ? | i | i | ? | ? | ? | -25.8% | 2.6% | -23.6%
O=C(c1cccc(OC(F)(F)F)c1)N1CCN(c2cc(-c3cccs3)[nH]n2)CC1 | ? | i | ? | ? | -24.8% | · | · | · | ·
COc1ccc(CC(=O)N2CCC(Cc3nc(-c4ccc(F)cc4)no3)CC2)cc1 | ? | i | 3.7% | ? | 5.62µM* | 7.69µM* | 6.85µM* | -1.6% | 6.11µM*
CC1=C(C(=O)OC(C)C)C(c2ccc(Cl)cc2)N2C(CC(=O)N3CCCC3)=CSC2=N1 (stereo unspecified) | ? | i | 0.8% | ? | ? | -28.9% | ? | -0.4% | -17.5%
CC(C)c1ccc(CN2CC[C@@H]3OCC(=O)N(C(C)C)[C@H]3CC2)cc1 | ? | i | -9.1%[88.5 µM] | ? | 8.91µM* | 7.89µM* | 11.1µM* | -0.1%[86.2 µM] | 6.27µM*
COc1ccc(C(=O)N2CCCN(c3cc(-c4ccc(Br)cc4)[nH]n3)CC2)cc1F | 22.4µM* | i | ? | 39.8µM* | 11.2µM* | 21.7µM* | 19.3µM* | -2.7% | 15.3µM*
COC(=O)c1cccc(NC(=S)N[C@H]2CO[C@H]3[C@@H]2OC[C@H]3OC(=O)Nc2cccc(C(F)(F)F)c2)c1 | ? | i | 1.6% | 44.7µM* | ? | 27.3µM* | 21.7µM* | -4.7% | 21.7µM*
C#CCNC(=O)[C@@H]1Cc2cn(Cc3nccn3C)c3cccc(c23)[C@H](CC(C)C)N1 | ? | i | ? | ? | 1.6%[70.6 µM] | · | · | · | ·
O=S(=O)(N[C@H]1CO[C@H]2[C@@H]1OC[C@H]2O)c1ccc(Cl)cc1 | i | i | -20.8%[88.5 µM] | i | -1.5%[70.6 µM] | · | · | · | ·
Cc1ccc(CNC(=O)CC2CCOCC2)o1 | 4.0% | i | i | -1.7% | -9.7% | · | · | · | ·
CCC(=O)NC1CCN(c2cnn(CC)c(=O)c2)CC1 | -1.8% | i | i | i | 6.8% | · | · | · | ·
COCCn1c(C)cnc1CCNC(=O)COc1ccccc1 | -14.4% | ? | i | -9.0% | 0.0% | · | · | · | ·
COc1ccc(-c2noc(-c3nc(C)no3)n2)cc1 | 3.2% | i | i | -2.3% | 3.6% | · | · | · | ·
Cc1ccc(-c2noc(CCCC(=O)N3CCC(CCOc4ccccc4F)C3)n2)cc1 (stereo unspecified) | ? | i | -1.7% | ? | 4.47µM* | 17.2µM* | 19.3µM* | -2.6% | 15.3µM*
COc1ccc([S+](=O)([O-])N2CCC3(CC2)OCCN(CC2CC2)C3=O)cc1 | ? | i | -12.6%[88.5 µM] | ? | ? | 31.4µM* | ? | -0.6%[86.2 µM] | 31.4µM*
COc1ccc(C(=O)N2CCC(Cc3nc(-c4ccc(F)cc4)no3)CC2)c(OC)n1 | ? | i | i | ? | 2.82µM* | 3.43µM* | 4.85µM* | -2.0% | 4.85µM*
O=C1COc2ccc(OCc3cncs3)nc2CN1CCOc1ccccc1 | ? | i | -1.4%[88.5 µM] | ? | 31.6µM* | 39.6µM* | 31.4µM* | -2.0%[86.2 µM] | ?
OC1CC(c2cc(N3CCN(c4nsc5ccccc45)CC3)ncn2)C1 (stereo unspecified) | 17.8µM* | i | -11.2% | 11.2µM* | 1.58µM* | 2.73µM* | 3.06µM* | -12.5% | 2.43µM*
CC(=O)N1CCc2cc(S(=O)(=O)CCC(=O)N3CCC(CCOc4ccccc4)C3)ccc21 (stereo unspecified) | -19.9% | i | i | -16.9% | 10µM* | 27.3µM* | ? | 2.6% | ?
